This passage reports outcome and AC50 results from PubChem BioAssay (EPA / NIEHS).

Broadly, the AC50 is the midpoint of the concentration-response curve, whichever way the signal moves.

Results filed as inconclusive are left out. Where a structure was tested more than once in an assay, its records may differ in their call. Calls of active or inactive are those of the source. How the source made its calls, unless noted: active means hit-call score of the fitted dose curve at least 0.9, where 1 is the maximum; inactive means score below 0.9.

Read-out in assay [1]: Transforming Growth Factor (TGFB1), TGFB1 (gene 7040)
Nature of the assay: LTEA_HepaRG_TGFB1: Life Technologies and Expression Analysis (LTEA) Assay for Transforming Growth Factor (TGFB1) Transporter using HepaRG (AID 2283533). The settings on record: mRNA level, 48 h; actives raise or lower the signal. The essentials:
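Eight-point concentration-response (max 100 uM, half-log) in HepaRG under serum-free induction conditions, 48 h. TGFB1 mRNA by qRT-PCR, housekeeping-normalized.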

Read-out in the next assay: TIMP1, TIMP1 (gene 7076)
Nature of the assay: LTEA_HepaRG_TIMP1: Life Technologies and Expression Analysis (LTEA) Assay for TIMP1 using HepaRG (AID 2283534). As to conditions: mRNA level, 48 h; actives raise or lower the signal. The essentials: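 TIMP1 induction or repression in HepaRG cells after 48 h chemical exposure (eight concentrations, highest 100 uM), assessed by normalized qRT-PCR with bidirectional fitting to DMSO controls.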

Read-out in assay [2]: Tumor necrosis factor receptor 1 (TNFRSF1A), TNFRSF1A (gene 7132)
Nature of the assay: LTEA_HepaRG_TNFRSF1A: Life Technologies and Expression Analysis (LTEA) Assay for Tumor necrosis factor receptor 1 (TNFRSF1A) using HepaRG (AID 2283535). As to conditions: mRNA level, 48 h; actives raise or lower the signal. An outline of the steps: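 Assay uses 48 h chemical treatment of differentiated HepaRG monolayers, tested in duplicate at eight concentrations from 100 uM downward in 0.5% DMSO. mRNA is normalized to ACTB, GAPDH and POLR2A, with induction or suppression fitted relative to vehicle.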

Read-out in assay [3]: Thyroid Hormone Responsive (THRSP), THRSP (gene 7069)
Nature of the assay: LTEA_HepaRG_THRSP: Life Technologies and Expression Analysis (LTEA) Assay for Thyroid Hormone Responsive (THRSP) using HepaRG (AID 2283536). As to conditions: mRNA level, 48 h; actives raise or lower the signal. An outline of the steps: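 Differentiated HepaRG cells treated 48 h in serum-free induction medium with 8 half-log concentrations up to 100 uM (0.5% DMSO), duplicates. THRSP mRNA by TaqMan qRT-PCR normalised to ACTB, GAPDH, POLR2A; bidirectional fit versus DMSO.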

Read-out in assay [4]: UDP glucuronosyltransferase (UGT1A6), UGT1A6 (gene 54578)
Nature of the assay: LTEA_HepaRG_UGT1A6: Life Technologies and Expression Analysis (LTEA) Assay for UDP glucuronosyltransferase (UGT1A6) using HepaRG (AID 2283539). The settings on record: mRNA level, 48 h; actives raise or lower the signal. An outline of the steps: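 Measures mRNA change in HepaRG hepatic cells exposed 48 h to chemicals (eight-point, maximum 100 uM, 0.5% DMSO vehicle) in serum-free induction medium. Expression normalized to endogenous controls; DMSO served as negative control and baseline.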

Read-out in assay [5]: X-box binding protein 1 (XBP1), XBP1 (gene 7494)
Nature of the assay: LTEA_HepaRG_XBP1: Life Technologies and Expression Analysis (LTEA) Assay for X-box binding protein 1 (XBP1) using HepaRG (AID 2283540). The settings on record: mRNA level, 48 h; actives raise or lower the signal. An outline of the steps: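 Eight concentrations (half-log, highest 100 uM, 0.5% DMSO) tested in duplicate on HepaRG cells over 48 h in serum-free induction medium; qRT-PCR of XBP1 normalised to ACTB, GAPDH, POLR2A.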

Assay [6] in a line: LTEA_HepaRG_LDH_cytotoxicity: Cytotoxicity Assessment in the Life Technologies and Expression Analysis (LTEA) Assay (AID 2283563; active means hit-call score of the fitted dose curve at least 0.9, where 1 is the maximum;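 on AC50: LDH activity released into spent culture medium as a marker of cell death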). An outline of the steps: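 Spent-medium LDH after 48 h chemical exposure of HepaRG cells in serum-free induction medium; eight concentrations, half-log dilutions from 100 uM, duplicate wells, fitted upward relative to 0.5% DMSO.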
Read-out in assay [7]: Cellular tumor antigen p53 (Homo sapiens) (UniProt P04637)
Nature of the assay: LTEA_HepaRG_TP53: Life Technologies and Expression Analysis (LTEA) Assay for Tumor Protein P53 (TP53) using HepaRG (AID 2283537). The settings on record: mRNA level, 48 h; actives raise or lower the signal. An outline of the steps: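 Differentiated HepaRG cells in serum-free induction medium exposed 48 h in duplicate to 8 half-log concentrations, top 100 uM, 0.5% DMSO. TP53 mRNA by TaqMan qRT-PCR (Fluidigm), normalized to ACTB, GAPDH, POLR2A; fitted bidirectionally versus DMSO.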

Read-out in assay [8]: UDP glucuronosyltransferase (UGT1A1), UGT1A1 (gene 54658)
Nature of the assay: LTEA_HepaRG_UGT1A1: Life Technologies and Expression Analysis (LTEA) Assay for UDP glucuronosyltransferase (UGT1A1) using HepaRG (AID 2283538). The settings on record: mRNA level, 48 h; actives raise or lower the signal. The essentials: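 HepaRG cells, 0.5% DMSO vehicle, 48 h exposure in serum-free induction medium to 8-point half-log series topping at 100 uM, in duplicate. UGT1A1 mRNA by Fluidigm qRT-PCR, normalized to ACTB/GAPDH/POLR2A; bidirectional fit versus DMSO.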

A short description of assay [9]: ATG_XTT_Cytotoxicity: Cytotoxicity Assessment in the Attagene TRANS-FACTORIAL HepG2 Assay (AID 2283584; active means hit-call score of the fitted dose curve at least 0.9, where 1 is the maximum;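 on AC50: XTT signal for cell number as viability in transfected HepG2 cells; cells exposed to compound for 24 h before reading; active means loss of viability signal versus DMSO baseline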). An outline of the steps:
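24 h chemical exposure of reporter-transfected HepG2; XTT signal loss vs DMSO indicates cytotoxicity.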

Sequence of Cellular tumor antigen p53 (Homo sapiens) (P04637 whole entry, looked up): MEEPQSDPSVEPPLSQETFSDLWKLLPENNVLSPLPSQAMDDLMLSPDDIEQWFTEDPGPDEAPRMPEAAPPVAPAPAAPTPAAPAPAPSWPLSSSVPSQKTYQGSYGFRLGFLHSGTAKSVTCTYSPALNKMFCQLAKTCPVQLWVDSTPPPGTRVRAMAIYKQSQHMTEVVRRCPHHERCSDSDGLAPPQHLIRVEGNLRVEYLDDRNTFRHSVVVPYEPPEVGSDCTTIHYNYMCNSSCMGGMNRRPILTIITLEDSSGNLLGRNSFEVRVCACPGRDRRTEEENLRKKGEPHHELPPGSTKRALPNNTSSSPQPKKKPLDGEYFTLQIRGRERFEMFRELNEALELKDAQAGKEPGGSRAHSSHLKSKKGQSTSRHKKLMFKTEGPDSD

With `CCNS(=O)(=O)C(F)(F)C(F)(F)C(F)(F)C(F)(F)C(F)(F)C(F)(F)C(F)(F)C(F)(F)F`, the outcome in [1] was “inactive”; with TIMP1, TIMP1 (gene 7076), “inactive”; in assay [2] it was “inactive”; in assay [4] it was “inactive”; in assay [6] it was “inactive”. Further, the AC50 in assay [3] and in [5] was 48.2 µM (active) each time.
As for `CCCCCCCCCCCCCN1CC(C)OC(C)C1` (stereo not drawn), the outcome in assay [1], in [2], in assay [3], in assay [7], in assay [8] and in [4] was inactive. Besides, the result in [5] and in assay [6] was inactive.
In the case of `CNC(=O)Oc1cccc2c1OC(C)(C)C2`, the result in assay [1], in assay [2], in assay [3], in assay [7], in assay [4] and in [5] was inactive. In addition, the result in [6] was inactive. In addition, in [8], the AC50 was 3.38 µM (active).
Take `Oc1ccc2ccc3cccc4ccc1c2c34`: the compound was classed as inactive in assay [1], in assay [2], in assay [3], in [7], in assay [8] and in assay [4]. In addition, the compound was classed as inactive in assay [5], in assay [6] and in assay [9].
As to `Nc1ccc(Cc2ccc(N)cc2)cc1`, the compound was classed as inactive in [1], in assay [2], in assay [3], in assay [7], in assay [4] and in assay [5]. The compound was classed as inactive in assay [6] and in [9]. In [8], the AC50 is 26.2 µM (active).
`ClC1=C(Cl)C2(Cl)C3C(Cl)C=CC3C1(Cl)C2(Cl)Cl` (stereo not drawn): the compound was classed as inactive in assay [1], in assay [2], in assay [3], in assay [4], in [5] and in assay [6]. In assay [9], the result was inactive. In addition, the concentration at half-maximal activity (AC50) is 14.1 µM (active) in assay [7] and 2.86 µM (active) in assay [8].
For the compound `CCC[CH2][Sn]([Cl])([CH2]CCC)[CH2]CCC`, the outcome is “inactive” in assay [1]; “inactive” with TIMP1, TIMP1 (gene 7076); “inactive” in [5]; “inactive” in assay [9]. The half-maximal activity concentration (AC50) is 50 µM (active) in assay [2]; 2.84 µM (active) in [3]; 11.6 µM (active) in assay [7]; 12.6 µM (active) in [4]; 2.98 µM (active) in [6]; 1.8 µM (active) in [9].
Turning to `CN(C)C(=O)Nc1ccc(Cl)cc1`, the outcome in [1] is “inactive”; with TIMP1, TIMP1 (gene 7076), “inactive”; in assay [2], “inactive”; in assay [3], “inactive”; in [7] it was “inactive”; in assay [4], “inactive”. Also, the compound was classed as inactive in assay [5], in assay [6] and in [9].
With `c1ccc2c(c1)oc1ccccc12`, the outcome in assay [1] was “inactive”; with TIMP1, TIMP1 (gene 7076), “inactive”; in assay [3] it was “inactive”; in assay [7], “inactive”; in assay [8], “inactive”; in assay [4] it was “inactive”. For the same compound, the call in [5] and in assay [6] was inactive.
As to `OCCCl`, the compound was classed as inactive in assay [1], in [2], in assay [3], in assay [7], in assay [8] and in assay [4]. The call in assay [5] and in assay [6] was inactive.
Take `O=C(Nc1ccccc1)c1ccccc1I`: the concentration at half-maximal activity (AC50) was 50 µM (active) in assay [1], 27.1 µM (active) in assay [3], 13.2 µM (active) in [5] and 40.5 µM (active) in assay [6]. Moreover, the outcome with TIMP1, TIMP1 (gene 7076) was “inactive”; in assay [2] it was “inactive”; in [4], “inactive”.
`CC(C)COC(=O)c1ccccc1C(=O)OCC(C)C`: the outcome in [1] is “inactive”; with TIMP1, TIMP1 (gene 7076), “inactive”; in [2] it was “inactive”; in [3], “inactive”; in assay [4] it was “inactive”; in assay [5] it was “inactive”. For the same compound, the outcome in assay [6] and in assay [9] was inactive.
For `c1ccc(NNc2ccccc2)cc1`, the compound was classed as inactive in assay [1], in [2], in assay [3], in assay [7], in assay [8] and in assay [4]. The result in assay [5], in assay [6] and in assay [9] was inactive.
Take `c1ccc(N=Nc2ccccc2)cc1`: the outcome in assay [1] is “inactive”; in the assay with TIMP1, TIMP1 (gene 7076) it was “inactive”; in assay [3], “inactive”; in [7], “inactive”; in [8], “inactive”; in assay [4] it was “inactive”. For the same compound, the compound was called inactive in assay [5] and in assay [6].
Turning to `CC(C)(C)OOC(=O)c1ccccc1`, the call in assay [1], in assay [2], in assay [3], in assay [7], in assay [8] and in [4] was inactive. In addition, the call in assay [5], in assay [6] and in [9] was inactive.
Consider `C[C@]12C=CC3=C4CCC(=O)C=C4CC[C@H]3[C@@H]1CC[C@@H]2O`, for which the outcome is “inactive” in [1]; “inactive” with TIMP1, TIMP1 (gene 7076); “inactive” in [2]; “inactive” in assay [4]; “inactive” in [6]; “inactive” in assay [9]. The AC50 in assay [3] is 15.7 µM (active); in assay [5], 72.4 µM (active).
For `C1=Cc2cccc3cccc1c23`, the compound was called inactive in [1], in assay [2], in assay [3], in assay [7], in assay [8] and in [4]. Further, the outcome in assay [5], in assay [6] and in [9] was inactive.
`[Cl-].[Cl-].[Hg+2]`: the result in assay [1], in assay [2], in [7], in [4], in assay [5] and in assay [9] was inactive. For the same compound, the half-maximal activity concentration (AC50) in assay [3] was 21.8 µM (active).
Consider `c1ccc(C2CO2)cc1` (stereo not drawn), for which the compound was called inactive in assay [1], in assay [2], in assay [3], in assay [7], in assay [4] and in assay [5]. In addition, in assay [6], the compound was called inactive.
As to `CO[C@@H]1[C@H](OC(=O)NC(=O)CCl)CC[C@]2(CO2)[C@H]1[C@@]1(C)O[C@@H]1CC=C(C)C`, the result in assay [1], in assay [2], in [3], in assay [7], in [4] and in assay [5] was inactive. Moreover, the compound was called inactive in [6] and in assay [9].
For `OCCCBr`, the compound was classed as inactive in [1], in [2], in [3], in assay [7], in assay [4] and in assay [5]. Besides, the compound was called inactive in assay [6] and in assay [9].
